AID inhibitor = activation induced cytidine deaminase inhibition | Q9GZX7 | AID deamination FRET fluorescence, UDG-coupled, 4 h | Potency, µM (top dose mostly 115 µM), most hits filed as inhibitors | actives 0.32% (n = 91,000); further: nearly all actives have a fitted effect of over 25% in size
Target sequence (Q9GZX7 whole entry, looked up): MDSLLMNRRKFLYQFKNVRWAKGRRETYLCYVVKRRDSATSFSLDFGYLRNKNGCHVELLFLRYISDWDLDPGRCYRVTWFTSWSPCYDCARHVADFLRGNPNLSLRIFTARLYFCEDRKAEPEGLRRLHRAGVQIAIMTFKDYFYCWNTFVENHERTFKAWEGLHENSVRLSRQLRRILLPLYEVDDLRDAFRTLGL
UDG counterscr = blocks uracil-DNA glycosylase in AID counter-screen. Potency, µM (series often up to 115 µM), without a hit: top-dose activity change, negative = inhibition, most hits filed as inhibitors. actives 0.14% (n = 91,000). FRET deamination/UDG coupled assay, UDG read, 4 h; further: nearly all actives have a fitted effect of over 65% in size
The depositor's hits bear a star; [ ] = remark or other dose. Rows were chosen to be rich in hits. Some 0.4% of all compounds tested hit in one or more screens of this group. The call rests on the fitted dose curve; in most records, active means well fitted curve in the direction sought with a large enough effect; inconclusive means small, poorly fitted or top-dose-only effect, or another doubt; inactive means no such curve, though single readings can be large; an effect the other way counts as inactive or inconclusive. On the % scale 0 is the no-effect control and ±100 the full control effect; potency means the concentration at half of the fitted maximal effect.

Cc1ccc(CC(=O)N(Cc2nc(-c3ccccc3)no2)C2CCCCC2)cc1 was read as AID inhibitor inactive and UDG counterscr 79µM*.
For CC1CC(=O)C(C)(C)N(C)C1 (stereo unspecified) the results were AID inhibitor inactive and UDG counterscr 1%.
For CC(C)(C)c1ccc(OCc2nc3ccccc3n2CCOc2ccccc2)cc1 the results were AID inhibitor 32µM* and UDG counterscr -16%.
For CCn1cc(/C=C(\NC(=O)c2ccco2)C(=O)NCCCN2CCOCC2)c2ccccc21 the results were AID inhibitor inactive and UDG counterscr 5%.
For FC(F)(F)c1cccc(-n2nnnc2C2(N3CCOCC3)CCCC2)c1 the results were AID inhibitor inactive and UDG counterscr 89µM*.
CCOC(=O)N1CCc2c(sc3c2c(=O)n(-c2ccc(CC)cc2)c(=O)n3Cc2cccc(Cl)c2)C1 was read as AID inhibitor inactive and UDG counterscr -5%[57.5 µM].
For N#Cc1ccccc1Cn1c(=O)c2c(ncn2Cc2ccccc2)n(Cc2ccccc2)c1=O the results were AID inhibitor inactive and UDG counterscr 0%.
`OCCNc1nc(Nc2ccc(Br)cc2)nc2nccnc12` gave AID inhibitor inconclusive and UDG counterscr -4%.
Screening Cc1cc(=O)oc2cc(OS(=O)(=O)c3ccc(Br)cc3Cl)ccc12 returned AID inhibitor inactive and UDG counterscr -2%.
Screening CC(C)COc1ccc(-c2nonc2NC(=O)c2ccc(F)cc2)cc1 returned AID inhibitor inactive and UDG counterscr 5%[57.5 µM].
Screening O=C1c2ccccc2C(=O)C1(c1ccccc1)N1CCN(c2cccc(C(F)(F)F)c2)CC1 returned AID inhibitor 25µM* and UDG counterscr -14%.
Screening N#Cc1ccc(NC(=O)N(Cc2ccncc2)C2CC2)cc1 returned AID inhibitor inactive and UDG counterscr -3%.
CC(=O)c1cccc(NC(=O)c2cc3nc(-c4ccc(Br)cc4)cc(C(F)(F)F)n3n2)c1 was read as AID inhibitor inconclusive and UDG counterscr -18%.
`O=C(NC1CCCC1)c1ccc2c(c1)N(Cc1ccccc1)C(=O)c1ccccc1S2` gave AID inhibitor inactive and UDG counterscr -9%.
Screening CCCCC(=O)Nc1oc2c(C)cccc2c(=O)c1-c1cc(OC)c(OC)c(OC)c1 returned AID inhibitor inactive and UDG counterscr -4%.
For CCOc1ccc(CCNC(=O)c2cc3c(-c4ccc(OC)c(OC)c4)nn(C)c3s2)cc1OCC the results were AID inhibitor inconclusive and UDG counterscr 79µM*.
c1ccc(SC(Sc2ccccc2)=C(Sc2ccccc2)Sc2ccccc2)cc1 was read as AID inhibitor inactive and UDG counterscr -9%.
`COc1ccc2nc(Nc3nc(-c4ccccc4)cc(=O)[nH]3)nc(C)c2c1` gave AID inhibitor inactive and UDG counterscr 0%.
For O=C1c2ccccc2C(=O)C1(c1ccccc1)N1CCN(c2cccc(Cl)c2)CC1 the results were AID inhibitor inactive and UDG counterscr -8%.
Screening Cn1c2ccccc2c2c(C(=O)N3CCN(c4cccc(C(F)(F)F)c4)CC3)cn(C3CCCCC3)c(=O)c21 returned AID inhibitor inconclusive and UDG counterscr -13%.
Screening Cc1ccc(C)c(OCC(=O)Nc2ccc(Br)cc2C(=O)O)c1 returned AID inhibitor 56µM* and UDG counterscr 2%.
`Cc1noc2ncnc(NCCc3ccccc3)c12` gave AID inhibitor inconclusive and UDG counterscr -4%.
For CC(C)Oc1ccc(CNC(=O)Nc2ccc3c(c2)N(C)C(=O)c2ccccc2S3)cc1 the results were AID inhibitor inconclusive and UDG counterscr -14%[57.5 µM].
For Cc1ccc(C(C)NC(=O)Nc2ccc(Cl)cc2F)c(C)c1 (stereo unspecified) the results were AID inhibitor 14µM* and UDG counterscr 1%.
`Cc1ccc(O)c(NC(=O)c2ccc(Br)c(S(=O)(=O)N3CCCCC3)c2)c1` gave AID inhibitor inactive and UDG counterscr -8%.
Screening Cc1ccc2c(c1)-c1c(cnn1CC(=O)N1CCN(c3cc(C)ccc3C)CC1)CO2 returned AID inhibitor 40µM* and UDG counterscr -11%.
Screening Cc1nc2nc(SCC(=O)N(C)Cc3ccccc3)nn2c(C)c1Cc1ccccc1Cl returned AID inhibitor 45µM* and UDG counterscr -15%.
Cc1oc(-c2cccc(Cl)c2)nc1CN1CCC(C(=O)NCCCN2CCN(c3ccccc3F)CC2)CC1 was read as AID inhibitor inactive and UDG counterscr -6%.
For CN(C)C(=O)CSc1nc(-c2ccco2)nc2ccccc12 the results were AID inhibitor inactive and UDG counterscr -2%.
`C#CC(C)(CC)NC(=O)Cn1nnc(-c2ccc(OCc3ccccc3F)cc2)n1` (stereo unspecified) gave AID inhibitor inactive and UDG counterscr -14%[57.5 µM].
`O=c1[nH]c(SCc2ccc([N+](=O)[O-])cc2)nc2c1CCCC2` gave AID inhibitor inactive and UDG counterscr inconclusive.
Screening COc1ccc(S(=O)(=O)Cc2ccc(C(=O)N3CCN(c4cc(C)ccc4C)CC3)o2)cc1 returned AID inhibitor inconclusive and UDG counterscr 89µM*.
`O=C1CCCC2=C1C(c1ccc(C(F)(F)F)cc1)C1=C(N2)c2ccccc2C1=O` (stereo unspecified) gave AID inhibitor inactive and UDG counterscr -1%.
